{"source": "PubChem BioAssay AID504621", "about": "(Broad Institute, 2011)", "note": "Among all 310,000 compounds or so, about 970 (0.31%) were called active.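 Rule for the calls: active = every replicate shows inhibition above about 80%, whatever the replicate mean (limit read from the data); inconclusive = mean inhibition reaches the set limit but some replicate falls short; inactive = the rest.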 This excerpt belongs to a sample that is enriched for actives."}
{"experiment": "growth inhibition of PfHsp90-expressing yeast, primary screen, antimalarial PfHsp90 inhibitor project, S. cerevisiae, BacTiter-Glo luminescence, single point, set 2 (AID 504621);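 note: yeast relying on Plasmodium falciparum Hsp90 in place of its own; 0% = DMSO neutral controls and 100% = 20 µM radicicol positive controls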", "details": "BacTiter-Glo ATP, 48 h, at 9.4 µM, active compounds read high, yeast lacking PDR1 and PDR3 efflux regulators"}
{"smiles": "O=S(=O)(Nc1ccc2ccccc2c1)N1CCCCC1", "inhibition": "2.41% (inactive)"}
{"smiles": "Cc1nn(-c2ncccn2)c2c1C(=O)CC(C)(C)C2Br", "note": "(stereo not drawn)", "inhibition": "-6.87% (inactive)"}
{"smiles": "OCCN1CCN(CCO)C1=S", "inhibition": "15.3% (inactive)"}
{"smiles": "O=C(/C=C/c1ccc(Cl)c([N+](=O)[O-])c1)c1cccnc1", "inhibition": "104% (active)"}
{"smiles": "O=C(NNC(=O)c1ccccc1O)c1ccccc1O", "inhibition": "-9.27% (inactive)"}
{"smiles": "COc1ccc(-c2nc3cc(C)ccn3c2NC2CCCCC2)cc1SC1CCCCC1", "inhibition": "9.74% (inactive)"}
{"smiles": "Cc1cc2c(cc1C)NC1(C[C@H]3CCC(=O)N4CC[C@@H](C1)[C@@H]34)C(=NC(C)(C)CC(C)(C)C)N2", "note": "(stereo partly drawn)", "inhibition": "3.65% (inactive)"}
{"smiles": "Cc1nc2nc(SCC(=O)NCc3ccco3)nn2c(C)c1Cc1ccccc1", "inhibition": "-0.223% (inactive)"}
{"smiles": "CCN(/N=C/c1ccc(N(C)C)cc1)c1nc2ccccc2[nH]1", "inhibition": "24% (inactive)"}
{"smiles": "O=C(Nn1cnnc1)c1ccc([N+](=O)[O-])cc1", "inhibition": "10.8% (inactive)"}
{"smiles": "C#CCOCCOCCOCCNc1nc(N2CCN(C(=O)Cn3cc(CCO)nn3)CC2)nc(N2CCN(C(=O)[C@H](CCCCN)n3cc(CCCC)nn3)CC2)n1", "inhibition": "-9.73% (inactive)"}
{"smiles": "Cc1cccc(-c2oc3ccc(-c4ccc5c(c4)OCO5)cc3c2C#Cc2cncn2C)c1", "inhibition": "-2.66% (inactive)"}
{"smiles": "CCCCN(C(=O)CSCc1ccc(C)cc1)c1c(N)n(Cc2ccccc2)c(=O)[nH]c1=O", "inhibition": "-17.2% (inactive)"}
{"smiles": "CCOC(=O)c1ccc(N2C(=O)CC(N3CCN(C(=O)c4ccccc4)CC3)C2=O)cc1", "note": "(stereo not drawn)", "inhibition": "18.7% (inactive)"}
{"smiles": "CCN(CC)S(=O)(=O)c1ccc(N2CCCC2)c(NC(=O)c2ccc([N+](=O)[O-])o2)c1", "inhibition": "7.78% (inactive)"}
{"smiles": "CN(CCc1ccccc1)C(=O)c1cccc(NC(=O)Cc2cccc(NC(=O)C3CCCN(C(=O)CCc4ccccc4)C3)c2)c1", "note": "(stereo not drawn)", "inhibition": "-1.39% (inactive)"}
{"smiles": "O=C(NN=Cc1ccccc1O)NN=Cc1ccccc1O", "inhibition": "15.3% (inactive)"}
{"smiles": "CC(=O)Oc1ccccc1C1=NN(C(C)=O)C(c2ccccc2)C1", "note": "(stereo not drawn)", "inhibition": "6.42% (inactive)"}
{"smiles": "O=C(CC(O)(C(F)(F)F)C(F)(F)F)Nc1ccc(Cl)c(Cl)c1", "inhibition": "123% (active)"}
{"smiles": "CC(=O)CCC(=O)c1ccc2ccccc2c1", "inhibition": "14.9% (inactive)"}
{"smiles": "CC(C)(C)OC(=O)N1CCC(C(=O)Nc2cccc(C(=O)NCCc3ccccc3)c2)CC1", "inhibition": "5.32% (inactive)"}
{"smiles": "FC(F)(F)c1cnc(Oc2ccccc2-c2nnc(-c3ccc(Cl)cc3)o2)c(Cl)c1", "inhibition": "-8.43% (inactive)"}
{"smiles": "O=c1nc2s/c(=C\\c3ccco3)c(=O)n2nc1Cc1ccccc1", "inhibition": "109% (active)"}
{"smiles": "CC1=CC(=NNS(=O)(=O)c2ccc([N+](=O)[O-])cc2)CC(C)(C)C1", "inhibition": "-10.2% (inactive)"}
{"smiles": "COc1cccc(C=CC(=O)C=CC=Cc2ccccc2)c1", "inhibition": "16.4% (inactive)"}
{"smiles": "COC1C(CO)OC(n2cnc3c(=S)nc(N)[nH]c32)C1O", "note": "(stereo not drawn)", "inhibition": "24.5% (inactive)"}
{"smiles": "COc1ccc(/C=C/C(=O)c2cc(Br)ccc(=O)c2O)cc1", "inhibition": "99.7% (active)"}
{"smiles": "Cc1cccc(NC(=O)c2nc(S(=O)(=O)Cc3ccccc3)ncc2Cl)c1", "inhibition": "98.3% (active)"}
{"smiles": "O=C(CC(n1cncn1)C(Cl)(Cl)Cl)c1ccc([N+](=O)[O-])cc1", "note": "(stereo not drawn)", "inhibition": "123% (active)"}
{"smiles": "CC(=O)OCC1(O)CC23CCC4c5ccoc5CCC4(C)C2CCC1C3", "note": "(stereo not drawn)", "inhibition": "-29.4% (inactive)"}
{"smiles": "COc1cc(/C=N/O)cc(Br)c1OCc1cccc(Cl)c1", "inhibition": "121% (active)"}
{"smiles": "COc1ccc(C(=O)N(C)Cc2ccc(OC)c(OC)c2OC)cc1S(=O)(=O)N1CCOCC1", "inhibition": "5.5% (inactive)"}
{"smiles": "COc1ccc2sc(-c3ccc(N(C)C)cc3)c(C#CCO)c2c1", "inhibition": "15% (inactive)"}
{"smiles": "O=C(CNC(=O)c1cc(S(=O)(=O)N2CCOCC2)ccc1N1CCCC1)Nc1ccc(F)c(F)c1", "inhibition": "-6.44% (inactive)"}
{"smiles": "O=C(Nc1ccccc1)c1ccco1", "inhibition": "1.65% (inactive)"}
{"smiles": "O=C(CCC(=O)OCc1ccc(Cl)cc1)Nc1ccccc1", "inhibition": "-21.6% (inactive)"}
{"smiles": "Cc1c[n+]([O-])ccc1[N+](=O)[O-]", "inhibition": "4.7% (inactive)"}
{"smiles": "O=C(Cc1ccc(S(=O)(=O)N2CCOCC2)s1)Nc1ccc(Br)c(C(F)(F)F)c1", "inhibition": "0.787% (inactive)"}
{"smiles": "Oc1ccccc1C1=NN(c2ccccc2)C(c2ccccc2)C1", "note": "(stereo not drawn)", "inhibition": "106% (active)"}
{"smiles": "COc1ccc(CCN2CC(C(=O)OCC(=O)NCc3ccccc3Cl)CC2=O)cc1OC", "note": "(stereo not drawn)", "inhibition": "-2.54% (inactive)"}
{"smiles": "Oc1ccc2ccccc2c1N=Nc1nccs1", "inhibition": "131% (active)"}
{"smiles": "O=C(NNc1nc(N2CCCC2)nc(N2CCCC2)n1)c1ccccc1", "inhibition": "16.9% (inactive)"}
{"smiles": "O=C1OCC2=C1C(c1ccc(Cl)cc1)c1cc3c(cc1O2)OCO3", "note": "(stereo not drawn)", "inhibition": "-15.7% (inactive)"}
{"smiles": "CC1=C/C(=N\\OS(=O)(=O)c2ccccc2)C=CC1=O", "inhibition": "100% (active)"}
{"smiles": "Oc1ccc(/C=N/N(Cc2ccccc2)c2ccccc2)cc1", "inhibition": "96.6% (active)"}
{"smiles": "O=C(CCNC(=O)c1ccccc1)Nc1nc2ccccc2s1", "inhibition": "-3.35% (inactive)"}
{"smiles": "COc1cccc(/C=N/Nc2cc(C)nc(-c3ccccc3O)n2)c1O", "inhibition": "-15.4% (inactive)"}
{"smiles": "CN(C)C(=S)N=c1ssc(=S)n1Cc1ccco1", "inhibition": "-41.1% (inactive)"}
{"smiles": "Cc1ccc(C)c(N2CCN(C(=O)CCc3nc(-c4cccc(C(F)(F)F)c4)no3)CC2)c1", "inhibition": "-1.63% (inactive)"}
{"smiles": "CC(C)Cn1cnc2c(SCc3ccc(Cl)cc3)nc(N)nc21", "inhibition": "12.6% (inactive)"}
{"smiles": "CCN1CCC(O)(/C=C/c2ccc(C)cc2)C(C(=O)/C=C/c2ccc(C)cc2)C1", "note": "(stereo not drawn)", "inhibition": "19.6% (inactive)"}
{"smiles": "Cc1[nH]n(-c2ccccc2)c(=O)c1N=Nc1ccccc1C(=O)N1CCCCC1", "inhibition": "9.24% (inactive)"}
{"smiles": "NNc1cccc(C=Cc2ccccc2)cc1=O", "inhibition": "17.2% (inactive)"}
{"smiles": "COc1cc(C(=O)NCc2ccncc2)cc(Br)c1OCc1ccccc1", "inhibition": "46.3% (inactive)"}
{"smiles": "CN(C)CCNC(=O)c1ccc(Cl)c2cc3ccccc3nc12", "inhibition": "-3.1% (inactive)"}
{"smiles": "COc1ccc(C(CNC(=O)c2cccc(S(=O)(=O)Nc3ccc(Br)cc3)c2)N(C)C)cc1", "note": "(stereo not drawn)", "inhibition": "3.14% (inactive)"}
{"smiles": "O=C(Cc1nc2ccccc2[nH]c1=O)c1ccc(Cl)cc1", "inhibition": "-1.68% (inactive)"}
{"smiles": "CCNC(=O)N1CCCC(C(=O)c2ccc(-c3ccccc3)cc2)C1", "note": "(stereo not drawn)", "inhibition": "-1.67% (inactive)"}
